The values below come from PubChem BioAssay AID463173 (ICCB-Longwood Screening Facility, Harvard Medical School, 2010).

Hit rate of the full screen: of about 52,000 compounds, about 4,300 (8.3%) were called active. For the sample, actives were picked, then their nearest neighbours and some compounds at random. Unmarked numbers belong to inactive results. No stated cut-off is given here; in the data, active means survival mostly below about 52% (no sharp cut-off); inactive means mostly above about 56%.

The test system of this assay is DeltatarO mutant. The experiment in a line: growth inhibition of S. aureus wild type versus tarO mutant, primary screen, teichoic acid synthesis inhibitors, RN4220, OD600 (AID 463173). As to conditions: OD600, 18 h, active compounds read low, screened at 18.75 µg/mL (by protocol).
Consider `Fc1ccc(CN2CCc3nc(N4CCN(c5ccccc5F)CC4)ncc3C2)c(F)c1`, for which the survival was 77%.
Take `Cc1cccc(CCNC(=O)c2ccc(CSCc3cccc(Cl)c3)o2)c1`: the survival is 70%.
`Cc1ccc2nc3sc(C(=O)Nc4ccc(F)cc4)cc3cc2c1`: the survival was 37% (active).
As for `Cc1cc2nc(-c3ccc(OCc4ccccc4C)cc3)cc(C(F)(F)F)n2n1`, the survival was 13% (active).
To `Cc1ccc2c(c1)N(C(=O)CCC(=O)Nc1ccccc1Cl)CC(C)O2` (stereo not given) belongs 105%.
Take `O=C(NCCc1ccccc1)C1CCN(c2ncnc3c2nc2n3CCCCC2)CC1`: the survival was -2% (active).
With `O=C(Nc1ccc(F)cc1)c1ncn(-c2ccccc2)n1`, the survival is 86%.
To `CCCCNC(=O)C1(NC(=O)Nc2ccccc2)CCCCC1` belongs 74%.
With `Cc1oc2ncn(C)c(=O)c2c1C(=O)Nc1ccc(F)cc1`, the survival was 72%.
In the case of `COc1ccc(CNc2nc(-c3ccco3)nn2S(=O)(=O)c2ccc(Cl)cc2)cc1OC`, the survival was 61%.
To `O=C(O)CCC(=O)Nc1sc2c(c1C(=O)Nc1ccccc1)CCCCC2` belongs 92%; to `CCc1nc2sc3c(N4CCC(C)CC4)ncnc3c2c2c1CCCC2`, 134%; to `Cc1nc(N=C(N)N)nc2cc3c(cc12)OCO3`, 91%.
`COc1ccccc1N1CCN(C(c2ccc(Cl)cc2)c2nnc(-c3cccc(F)c3)o2)CC1` (stereo not given): the survival was 62%.
For `CCc1ccc(NCc2cc3ccc(OC)cc3n(CC(=O)Nc3c(C)cc(C)cc3C)c2=O)cc1`, the survival was 76%.
Regarding `COc1cccc(NC(=O)c2c(C)nn(-c3cccc(C)c3)c2-n2cccc2)c1`, the survival was 8% (active).
For the molecule `COc1ccc(-c2csc3nc(-c4ccc(F)cc4)oc(=O)c23)cc1`, the survival was 61%.
With `O=C(CCSCCc1ccccn1)Nc1cc(F)ccc1F`, the survival is 79%.
Regarding `O=C(c1ccccc1)N1CCC(c2nc3c(nnn3Cc3ccccc3)c(=O)[nH]2)CC1`, the survival was 13% (active).
As for `CCCn1c2ccccc2c2cnn(CC(=O)NCCc3ccc(OCC)cc3)c(=O)c21`, the survival was -5% (active).
With `CCN(c1cccc(C)c1)S(=O)(=O)c1nnc(NC(=O)c2ccccc2Cl)s1` the figure was 17% (active); with `CCC(Sc1nnc2c3ccccc3n(CC)c2n1)C(=O)Nc1ccc(NC(C)=O)cc1` (stereo not given), 104%; with `O=C(N/C(=C\c1ccc(F)cc1)C(=O)N1CCOCC1)c1ccccc1`, 98%.
In the case of `Cc1nc2sccn2c(=O)c1S(=O)(=O)Nc1ccc(N2CCOCC2)cc1`, the survival was 62%.
On to `Cc1noc(-c2ccccc2OCC(=O)Nc2ccccc2[N+](=O)[O-])n1`, for which the survival was 39% (active).
Consider `Cc1cc(C)c2c(n1)nn1c(C)c(CCC(=O)NCc3ccccc3Cl)c(C)nc21`, for which the survival is 82%.
Take `CC1=C(C(=O)NCc2ccccc2C)C2(CCCCCC2)OC1=O`: the survival is 78%.
As for `Cc1ccc(C)c(Nc2nnc(-c3ccc(C)c(S(=O)(=O)N4CCN(C)CC4)c3)c3ccccc23)c1`, the survival was 84%.
As to `O=C(CCCCCn1c(=O)[nH]c2ccsc2c1=O)NCc1ccccc1`, the survival was 89%.
Regarding `COc1ccc(CCNC(=O)CSc2cn(CCNC(=O)c3c(F)cccc3F)c3ccccc23)cc1OC`, the survival was 79%.
Turning to `COc1ccc(-c2cc(C(F)(F)F)nc(NCc3ccc(F)cc3)n2)cc1`, the survival was 1% (active).
On to `COc1ccc(CCNC(=O)CCc2c(C)nc3c4cccnc4nn3c2C)cc1OC`, for which the survival is 87%.
In the case of `COc1cccc(/C=N/NC(=O)COc2c(C)cccc2C)c1O`, the survival was 88%.
For `Cc1cccc(CC(=O)NC2CC(=O)N(c3cccc(F)c3)C2)c1` (stereo not given), the survival was 67%.
Regarding `COc1cccc(N2CCN(C(=O)c3cc4c(s3)-c3ccccc3OC4)CC2)c1`, the survival is 98%.
Take `Cc1cccc(OC(=O)c2cc(-c3ccc(C)c(C)c3)on2)c1`: the survival was -2% (active).
For the molecule `CCCNC(=O)c1ccc2c(c1)nc(C)n2-c1cccc(C)c1`, the survival was 83%.
For the molecule `COCCCNC(=O)c1ccc(Cn2c(=O)c3ccccc3n(Cc3ccc(Cl)cc3)c2=O)cc1`, the survival is 89%.
`CCCSc1oc(-c2ccco2)nc1S(=O)(=O)c1ccc(Cl)cc1`: the survival was 51%.
With `CC(=O)C1=C(OC(=O)C(C)C)c2ccccc2S(=O)(=O)N1Cc1ccccc1`, the survival was 104%.
To `Cc1cc(N2CCC(C(=O)Nc3ccc(F)cc3F)CC2)n2nc(C)c(-c3ccc(Cl)cc3)c2n1` belongs 86%; to `CCOc1cc2[nH]c(=O)n(CCCC(=O)N3CCN(c4cccc(Cl)c4)CC3)c(=O)c2cc1OCC`, 81%.
As for `Nc1cccc(-c2cn3ccccc3n2)c1`, the survival is 96%.
As to `Cc1ccc(C(=O)O)cc1NC(=O)c1nsc2ccccc12`, the survival is 103%.
In the case of `Cc1ccc(C(=O)N2CCCn3c2nc2ccccc23)cc1`, the survival is 70%.
Consider `Cc1cc(NC(=O)CN2CCC(O)CC2)nc2c1c(=O)oc1ccccc12`, for which the survival is 83%.
`O=C(NCc1ccccc1Cl)c1ccc(CSCc2ccccc2Cl)o1`: the survival is 93%.
With `COc1cccc(-c2ccnc3c(-c4ccc(F)cc4)c(C)nn23)c1`, the survival is 93%.
To `CC1CCN(c2nc(-c3ccc(Br)cc3)nc3ccccc23)CC1` belongs 82%; to `CCc1ccccc1NC(=O)c1c(NC(=O)c2ccccc2)sc2c1CCCC2`, 42% (active); to `O=C(Nc1ccc(-c2nc3cc(NC(=O)c4ccccc4F)ccc3o2)cc1)c1ccccc1F`, 90%.
To `CCc1cccc(NC(=O)CSc2ncc3c(n2)-c2ccccc2N(Cc2ccccc2C)S3(=O)=O)c1` belongs 8% (active); to `Cc1cc2c(cc3c(SCc4ccc(Cl)cc4)nnc(C)n32)o1`, 57%; to `Cc1ccc(CN2CCC(CNC(=O)Nc3cccc(C)c3C)C2)cc1` (stereo not given), 112%.
As for `Cc1ccc(NC(=O)n2ncc3c(C)cccc32)c(C)c1`, the survival is 85%.
For `Cc1oc(-c2ccccc2F)nc1CSCC(=O)NCc1ccccc1`, the survival was 41% (active).
On to `Cc1cn2c(=O)cc(COC(=O)COc3ccc(C)c(C)c3)nc2s1`, for which the survival is 67%.
Take `CSc1cccc(NC(=O)C2CCN(C(=O)c3cnn(-c4ccccc4)c3-n3cccc3)CC2)c1`: the survival was 68%.
As for `O=C(Nc1ccc(Br)cc1)c1ccc(F)c(S(=O)(=O)NC2CCCCCC2)c1`, the survival was 84%.
On to `Cc1oc2ncnc(N3CCOCC3)c2c1C(=O)NCc1ccc(Cl)cc1`, for which the survival was 94%.
